This is a sample that favours compounds with a hit; in the whole collection about 7.3% have one here.
Rab9 prom act: activators of Rab9 promoter; Huh7 Rab9 promoter-luciferase reporter, luminescence, 24 h; Potency, µM (series often up to 9.22 µM), for the others: at the highest dose activation, negative = inhibition, most hits filed as activators; hit rate 2.8% among 320,000; also: % of control where 0% means no effect; nearly all actives have a fitted effect of over 60% in size
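Quantitative HTS format; Huh7 Rab9-luciferase reporter cells (1500/well) receive compound 2 h post-plating, incubate 24 h at 37 °C, then get luciferase reagent for 10 min before luminescence reading.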
ELG1 genotox: inducers of genotoxicity in HEK293T ELG1-luciferase cells | HEK293T ELG1-luciferase reporter, luminescence, 16 h | AID 504466 | Potency, µM (top dose mostly 46 µM), for the others: top-dose activity change, positive = activation, hits mostly activators | hit rate 1.3% among 330,000; also: % of control where 0% means no effect; nearly all actives have a fitted effect of over 60% in size
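Luminescence read-out: rising ELG1-luciferase signal, reflecting elevated ELG1 protein under genetic stress, flags genotoxic compounds. Cells were treated for 16 hr at 37 °C before ONE-Glo detection.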
FLuc modulator: firefly luciferase modulation, counter-screen for miR-21 project; P08659; purified FLuc, Km substrates, luminescence inhibition; Potency, µM (highest dose often 57.5 µM), for inactives: at the highest dose activity change, negative = inhibition, usual class: inhibitors; hit rate 6.9% among 360,000; AID 588342;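 also: plate controls were vehicle for no effect and reference inhibitor for full effect; nearly all actives have a fitted effect of over 55% in size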
Target sequence (P08659 whole entry, looked up): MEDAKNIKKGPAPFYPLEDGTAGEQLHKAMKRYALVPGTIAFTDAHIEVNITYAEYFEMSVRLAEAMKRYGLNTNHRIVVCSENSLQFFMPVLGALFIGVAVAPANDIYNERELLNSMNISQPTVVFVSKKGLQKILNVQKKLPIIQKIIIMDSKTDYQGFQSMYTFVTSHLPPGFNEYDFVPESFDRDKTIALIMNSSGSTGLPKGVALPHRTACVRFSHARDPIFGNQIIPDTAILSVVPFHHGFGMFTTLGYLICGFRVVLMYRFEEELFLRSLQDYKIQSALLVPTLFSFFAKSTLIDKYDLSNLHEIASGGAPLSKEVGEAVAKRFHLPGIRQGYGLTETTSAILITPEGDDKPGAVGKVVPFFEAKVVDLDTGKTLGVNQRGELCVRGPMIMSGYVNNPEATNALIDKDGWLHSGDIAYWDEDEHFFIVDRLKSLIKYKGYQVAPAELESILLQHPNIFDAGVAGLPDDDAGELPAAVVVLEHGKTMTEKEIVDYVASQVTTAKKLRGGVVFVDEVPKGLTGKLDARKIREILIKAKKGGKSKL
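Purified P. pyralis luciferase (10nM final) with 10uM D-luciferin and 10uM ATP (Km levels) in 50mM Tris acetate pH 7.5, 10mM Mg acetate, 0.01% Tween-20, 0.05% BSA; qHTS 6-point titration, ~60 µM downward; luminescence read.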
KinaseGlo FLuc: blocks Kinase-Glo luciferase, a counter-screen artifact; AID 1379; hit rate 0.28% among 200,000; Potency, µM (doses to about 38.3 µM), inactives show at the top dose activity change, negative = inhibition, actives largely listed as inhibitors; Kinase-Glo luciferase, ATP luminescence, 8 min; Q27757; also: % is scaled to controls: 0 for no effect and ±100 for the full control effect; nearly all actives have a fitted effect of over 60% in size
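Light output from Kinase-Glo luciferase with luciferin and 10 uM ATP in 50 mM imidazole pH 7.2, KCl, MgCl2, Tween 20, BSA; compound pin-delivered, 8-min ambient incubation, then luminescence read.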
SMN2 splice up: enhancers of SMN2 splice variant expression | HEK293 SMN2-luciferase splicing reporter, luminescence, 30-36 h | Potency, µM (top dose mostly 46.1 µM), without a hit: at the top dose activity change, positive = activation, actives largely listed as activators | hit rate 2.8% among 210,000; also: % of control where 0% means no effect; nearly all actives have a fitted effect of over 55% in size
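HEK293 cells carry an SMN2 […]–luciferase reporter in which exon 7 inclusion puts luciferase in frame. Cells were plated 10-12 h before compound addition, then incubated 30-36 h at 37C. ONE-Glo luminescence was read; sodium butyrate at 4.5 mM final served as control.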
NPC1 promoter act: activators of NPC1 promoter; Potency, µM (doses to about 9.22 µM), for inactives: at the highest dose activation, actives largely listed as activators; AID 485313; Huh7 NPC1 promoter luciferase reporter, 24 h; hit rate 2.4% among 320,000; also: % of control where 0% means no effect; nearly all actives have a fitted effect of over 60% in size
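Huh7 reporter cells (NPC1 promoter driving luciferase) are dosed with compound for 24 h at 37 °C, 5% CO2; luciferase detection reagent is then added and luminescence measured after 10 min at ambient temperature.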
An asterisk follows results filed as active; ? = inconclusive; . = not tested or not shown; [ ] = remark or other dose. Calls follow the shape of the dose curve; as a rule, active = well fitted curve in the direction sought with a large enough effect; inconclusive = small, poorly fitted or top-dose-only effect, or another doubt; inactive = no such curve, though single readings can be large; an effect the other way counts as inactive or inconclusive. Potency is read from the fitted curve at half-maximal effect.

SMILES | Rab9 prom act | ELG1 genotox | FLuc modulator | KinaseGlo FLuc | SMN2 splice up | NPC1 promoter act
COc1ccc(C(=O)COC(=O)c2ccccc2O)c(OC)c1 | 3.55µM* | ? | 6.01µM* | . | . | ?
O=C(NC1CCCCC1)C(c1ccc2ncccc2c1)N(Cc1ccco1)C(=O)c1ccc2c(c1)OCCO2 (stereo not given) | -0.8% | -10.7% | -0.6% | -1.0% | -8.9% | -0.9%
O=C1CCS/C(=N\N=C\c2ccc(Cl)cc2Cl)N1 | ? | ? | 19µM* | . | . | ?
CCOc1ccc(NC(=O)CCSc2nc3c(c(CC)c2C#N)C(=O)CC(C)(C)C3)cc1 | -3.4% | -3.4% | 4.1% | -5.4% | ? | -2.1%
O=C(Nc1ccc2nn(-c3ccccc3)nc2c1)c1ccc2c(c1)OCO2 | -3.5% | 8.8% | -15.4% | -1.6% | 4.3% | -1.6%
Cn1c(NCc2ccccc2F)nc2ccccc21 | . | . | 16.9µM* | . | 12.6µM* | .
COc1ccc(NC(=O)CN(c2ccccc2)S(=O)(=O)N(C)C)cc1OC | -1.3% | -7.5% | 2.2% | 1.8% | 1µM* | 1.9%
Cc1cccc(-n2ncc3c(Nc4ccc(C)c(Cl)c4)ncnc32)c1 | . | . | -19.5% | . | . | .
O=C(NCc1ccccc1)c1cccc(COc2ccc3c(c2)CCC3)c1 | 0.355µM* | 0.651µM* | 1.35µM* | 3.0% | 1.26µM* | 0.355µM*
COc1ccc(C)cc1NC(=O)CCCN1C(=S)NC(C)(C)CC1C (stereo not given) | -4.5% | 1.5% | 3.2% | 0.3% | -6.0%[1.84 µM] | -2.9%
COc1ccc(NC(=O)NC(c2ccccc2)c2ccccc2)c(OC)c1 | -0.6% | 6.4% | 6.5% | . | . | 1.0%
CC(C)n1c(O)c(/C=C2\C=Nc3ccccc32)sc1=Nc1ccccc1 | 0.3% | -0.7% | -1.6% | -0.9% | -14.6% | -4.7%
c1cc2c3c(cccc3c1)C(N1CCCCCC1)=N2 | -6.3% | 1.9% | 1.4% | -5.7% | -20.4% | 21.5%
Cc1ccccc1OCCCn1c(=O)sc2ccccc21 | ? | 17.3% | 9.53µM* | -7.4% | 17.8µM* | ?
COc1ccc(CC(=O)Nc2ccc(-c3ccc4nnc(C)n4n3)cc2)cc1OC | -18.8% | 20.6µM* | 0.2% | 3.8% | 17.8µM* | -11.2%
O=C1CC(c2ccccc2)Oc2cc(O)cc(O)c21 (stereo not given) | 14.3% | ? | 16.9µM* | . | . | 20.7%
Cc1nc2ccc(NC(=O)c3ccc4ccccc4n3)cc2s1 | 3.55µM* | ? | 6.01µM* | -15.0% | 35.5µM* | 2.82µM*
N#C/C(=N\Nc1ccc(F)cc1)C(=N)N1CCCCC1 | 0.631µM* | 1.64µM* | 3.01µM* | -12.7% | . | 0.562µM*
COc1ccccc1OCCCCn1c(C(C)O)nc2ccccc21 (stereo not given) | 4.3% | -6.2% | 2.7% | . | . | -1.8%
Cc1ccc(CN2CCSc3ccc(C(=O)Nc4cc(C)cc(C)c4)cc32)cc1 | . | . | 6.2% | . | -15.6% | .
Cc1ccc(C(=O)CN2C(=O)C(C)Oc3ccccc32)cc1 (stereo not given) | 21.6% | 16.3% | ? | -6.2% | 16.0% | 4.3%
O=C(O)c1cccc(CSc2ncn[nH]2)c1 | ? | -0.8% | 19µM* | . | . | 11.9%
CCOc1ccc(C(c2c(C)[nH]n(-c3ccccc3)c2=O)c2c(C)[nH]n(-c3ccccc3)c2=O)cc1OC | . | . | 3.01µM* | . | -1.4% | .
CN1CCN(C(=O)C2=C[C@@H](C(C)(C)C)C[C@@H](OCc3ccc(CO)cc3)O2)CC1 | -6.4% | 6.2% | 0.4% | . | . | 2.3%
CCCCc1ccc(NC(=O)N[C@@H](CC(C)C)C(=O)O)cc1 | -1.1% | 0.5% | -2.0% | . | . | -4.5%
SMILES | Rab9 prom act | ELG1 genotox | FLuc modulator | KinaseGlo FLuc | SMN2 splice up | NPC1 promoter act
O=c1sc2ccccc2n1CCCOc1ccccc1 | 2.51µM* | 19.5% | 10.7µM* | -4.9% | ? | 3.16µM*
CCOc1cnc(-c2ccc(OC)cc2)o1 | ? | ? | 9.53µM* | -2.0% | ? | 2.51µM*
CC(C)(C)c1cc(NCCCn2ccnc2)n2ncc(-c3ccc(Cl)cc3)c2n1 | 29.2% | -4.2% | 26.9µM* | -1.0% | 5.9% | 21.9%
CCOc1ccc2nc(N3CCCC(C(=O)NCc4ccc(C)cc4)C3)sc2c1 (stereo not given) | . | . | -18.9% | . | 16.1% | .
CCOc1ccc(C(=O)NCc2ccccn2)cc1 | 8.3% | ? | ? | 11.8% | 8.4% | 14.6%
CC(Sc1ccc2ccccc2c1)C(=O)NC(N)=O (stereo not given) | 0.0% | 1.2% | 2.2% | 2.0% | 14.8% | 6.3%
CCOc1cc(C(=O)NC2=NCCS2)cc(OCC)c1OCC | 4.1% | 0.4% | ? | -1.6% | 10.5% | -3.9%
O=C1CCCC/C1=C/Nc1ccc2c(c1)OCO2 | 3.55µM* | ? | 10.7µM* | -14.1% | ? | 2.82µM*
CS(=O)(=O)Nc1ccc(OCc2ccccc2)cc1 | ? | 14.6µM* | 13.5µM* | 0.8% | ? | ?
O=C(N/N=C/c1ccco1)c1cc(-c2ccc3ccccc3c2)n[nH]1 | 1.0% | 2.9% | 19µM* | -3.4% | -1.1% | -1.1%
COc1ccc(/C(CC2OC(=O)c3ccccc32)=N\NC(N)=O)cc1 (stereo not given) | -2.0% | 0.3% | 0.8% | -1.4% | -5.1% | -0.6%
COc1ccc(OC)c(Nc2nn3c(=O)c4ccccc4nc3s2)c1 | . | . | -3.5% | . | . | .
COc1ccccc1NC(=O)c1ccc(COc2ccc3c(c2)CCC3)cc1 | 23.7% | 6.7% | -2.1% | 4.0% | 11.2µM* | 20.6%
O=C(NCc1ccccn1)Nc1ccccc1Cl | 22.1% | ? | -7.8% | . | . | 14.4%
COc1ccccc1C(=O)Nc1ccc(Br)cc1C | ? | 10.3% | 16.9µM* | -0.3% | . | ?
O=C(COC(=O)CNC(=O)c1ccccc1)Nc1ccc2c(c1)OCO2 | -2.5% | -1.2% | -6.1% | 0.4% | -3.2% | 0.6%
Cc1ccc2c(=O)cc(C(=O)Nc3ccc(S(=O)(=O)N4CCCCC4)cc3)oc2c1C | . | . | -1.6% | . | -5.0% | .
O=C(Nc1cccnc1)c1cc(-c2ccccc2)on1 | -7.5% | 1.6% | 4.78µM* | -8.9% | -0.3% | 0.7%
CCOC(=O)[C@@H]1[C@H]2COc3cc(OC)ccc3[C@@H]2N2C(=O)N(c3ccc(C(F)(F)F)cc3)C(=O)[C@]12C | -12.3% | -2.2% | 2.0% | . | . | -0.6%
CC(=C/c1ccccc1)/C=N/NC(=O)c1ccc2nc[nH]c2c1 | 19.8% | 10.4% | 5.36µM* | -3.5% | ? | 16.4%

Screening results (PubChem)
